# Source: PubChem BioAssay AID463173 (ICCB-Longwood Screening Facility, Harvard Medical School, 2010)
# The whole screen tested about 52,000 compounds, of which about 4,300 (8.3%) were called active. This is one part of a sample in which actives are shown more often than they occur. Values without a mark were called inactive. No stated cut-off is given here; in the data, active means survival mostly below about 52% (no sharp cut-off); inactive means mostly above about 56%.
# Tested on: DeltatarO mutant
# Assay: S. aureus survival, RN4220 and DeltatarO strains – OD600, teichoic acid synthesis inhibitors, primary screen (AID 463173)
# Details: S. aureus RN4220 wild type/DeltatarO growth, OD600, 18 h, active compounds read low, screened at 18.75 µg/mL (by protocol)
row,SMILES,survival
1,CCCCCn1c(NCc2ccccc2OC)nc2ccccc21,-1% (active)
2,CCc1cccc(C)c1NC(=O)C(CC)n1ncn2c(cc3cc(C)ccc32)c1=O (centres undefined),86%
3,CCCCc1ccc(C(=O)Nc2ccc3nc(N(CC)CC)cc(C)c3c2)cc1,109%
4,COc1cc(NC(=O)C(Cc2ccccc2)NS(=O)(=O)c2cccs2)cc(OC)c1 (centres undefined),102%
5,CC(C)c1ccc2oc(-c3ccc(Cl)c(NC(=O)Cc4ccccc4)c3)nc2c1,116%
6,COc1ccc(S(=O)(=O)N(CC(=O)Nc2cc(C)cc(C)c2)c2ccc(Cl)cc2)cc1,77%
7,O=C(CCNS(=O)(=O)c1cccc2nonc12)Nc1ccc(F)cc1,45% (active)
8,Cc1ccc(CNC(=O)c2oc3ccc(S(=O)(=O)N4CCC(C)CC4)cc3c2C)cc1,57%
9,Cc1cccc(NS(=O)(=O)c2ccc3c(c2)CCCN3C(=O)C2CCC2)c1C,107%
10,CC(C)c1ccc2oc(-c3ccc(Cl)c(NC(=O)c4cccs4)c3)nc2c1,5% (active)
11,CN(C)c1ccc(-c2noc(C3CC(=O)N(c4ccc5c(c4)OCCO5)C3)n2)cc1 (centres undefined),92%
12,CCn1cc(C(=O)OCC(=O)Nc2cc(C)cc(C)c2)c(=O)c2ccc(C)nc21,64%
13,COc1ccc(CC(=O)N2CC(=O)Nc3ccc(F)cc3C2c2ccccc2)cc1 (centres undefined),79%
14,O=C(Nc1nnc(N2CCCCCC2)s1)Nc1cc(F)ccc1F,103%
15,Cc1cc(OCC(=O)Nc2ccc(C(=O)OC3CCCCC3)cc2)cc(C)c1Cl,50%
16,CCOc1ccccc1NC(=O)N(C)CCc1c(C)nn(CC)c1C,120%
17,O=C(Nc1c(-c2ccc(F)cc2)nc2ccccn12)c1cccc(F)c1,146%
18,Cc1cc(OCCCn2c(CCNC(=O)C3CCCCC3)nc3ccccc32)ccc1Cl,4% (active)
19,CCOc1ccccc1CNC(=O)c1cccn1-c1nnc(N2CCCCC2)s1,131%
20,COc1ccc2oc(=O)c(-c3nc(-c4cccs4)no3)cc2c1,73%
21,COc1cc(OC)c(NS(=O)(=O)c2c(C(=O)N3CCCCCC3)c(C)n(C)c2C)cc1Cl,68%
22,COc1cccc(-c2ccc3c(N)c(C(=O)Nc4ccc(C)c(F)c4)sc3n2)c1,95%
23,CCOc1ccc(S(=O)(=O)N(CC(=O)Nc2ccc3c(c2)OCO3)c2ccccc2)cc1,72%
24,COc1ccc(NC(=O)C(Cc2ccccc2)n2cccc2)c(OC)c1 (centres undefined),67%
25,CCN(C(=O)c1cc2c(=O)n(CC)c3ccccc3c2s1)c1cccc(C(F)(F)F)c1,72%

row,SMILES,survival
1,COc1ccc(-c2cc3ccc(O)c(CN4CCC(C)CC4)c3oc2=O)cc1OC,52% (active)
2,CCOc1ccc(C(=O)NCc2ccc3c(c2)CCN3C(=O)c2ccccc2)cc1,-2% (active)
3,Cc1cc(Br)cc(C)c1OCC(=O)Nc1ccc(S(=O)(=O)Nc2ncccn2)cc1,56%
4,COc1ccc(OCC(=O)Nc2ccc3oc(-c4ccncc4)nc3c2)cc1,87%
5,COc1cccc(NC(=O)C2CCCN(S(=O)(=O)c3c(C)nn(C)c3C)C2)c1 (centres undefined),87%
6,Cc1oc2ncnc(N3CCCCC3)c2c1C(=O)N1CCN(c2ccc(Cl)cc2)CC1,60%
7,CCc1ccccc1NC(=O)C1(S(=O)(=O)c2ccc(Cl)cc2)CC1,90% (active)
8,CCN(C(=O)CCS(=O)(=O)c1ccc2c(c1)CCN2C(C)=O)c1cccc(C(F)(F)F)c1,101%
9,Cc1ccc(-c2nc(NC(=O)CSc3ncnc4sc5c(c34)CCC(C)C5)ns2)cc1 (centres undefined),69%
10,O=C(O)C1C2C=CC(C2)C1C(=O)N1CCN(Cc2ccccc2)CC1 (centres undefined),59%
11,CCOC(=O)c1ccc(NC(=O)CSc2ccc(-c3sc(C)nc3C)nn2)cc1,37% (active)
12,CCOC(=O)Cn1c(-c2cccs2)cc2cc(Cl)ccc21,59%
13,CCOC(=O)c1cc(S(=O)(=O)N2CCN(c3cccc(OC)c3)CC2)[nH]n1,108%
14,Cc1ccc(NC(=O)c2c(NC(=O)c3ccc(F)cc3)sc3c2CCCC3)cc1C,67%
15,Cc1ccccc1N1CCN(S(=O)(=O)c2ccccc2)CC1,28% (active)
16,O=c1c2oc3ccccc3c2n(Cc2ccc(Cl)cc2)c(=O)n1Cc1ccc2c(c1)OCO2,66%
17,O=C(CN1Cc2ccccc2C1=O)Nc1cc(F)ccc1F,81%
18,Cc1ccc2c(=O)cc(C(=O)Nc3c(C(=O)c4ccccc4)oc4ccccc34)oc2c1,76%
19,COc1ccc(CNC(=O)c2cccn2-c2nnc(N3CCCC3)s2)c(OC)c1,91%
20,O=C(c1ccc(-c2cccc(C(F)(F)F)c2)o1)N1CCOCC1,84%
21,Cc1ccc(Cl)cc1NC(=O)Cn1c(=O)n(CCC(=O)NCc2ccc3c(c2)OCO3)c(=O)c2sccc21,79% (active)
22,CCCCNC(=O)CSc1nc2ccccc2nc1Cc1ccc(C)cc1,87%
23,CCOc1ccc(CCNC(=O)Cn2nnc(-c3ccc(C(F)(F)F)cc3)n2)cc1OCC,82%
24,CCn1cc(C(=O)OCC(=O)Nc2cccc(C(C)=O)c2)c(=O)c2ccc(C)nc21,84%
25,OC1(C#CCN2CCCCCC2)CCCCC1,93%

row,SMILES,survival
1,Cc1ccccc1C(=O)Nc1sc2c(c1C(=O)N1CCCCC1)CCC(C)C2 (centres undefined),49%
2,O=C(C1COc2ccccc2O1)N(Cc1cccnc1)c1nc2c(F)cccc2s1 (centres undefined),84%
3,c1ccc2c(c1)ncn2CCn1cnc2ccccc21,100%
4,CCOc1ccc(NC(=O)c2ccc(-c3cccc(Cl)c3C)o2)cc1,42% (active)
5,CSc1ncc(C(=O)NCc2ccc(C)cc2)c(C)n1,69%
6,Cc1ccc(C)c(N2CCN(Cc3csc(C)c3)CC2)c1,119%
7,COc1ccc(OC)c(NC(=O)Cn2cc(S(=O)(=O)c3ccccc3)c(=O)c3cc(C)ccc32)c1,70%
8,COc1ccc(-c2noc(CNC(=O)COc3cccc(C)c3C)n2)cc1,51%
9,O=C(CSc1nc(-c2ccccc2F)nc2cc(=O)[nH]n12)Nc1cccc(C(F)(F)F)c1,69%
10,Cc1sc2c(c1C)c(=O)n(CCc1ccccc1)c(=O)n2Cc1ccc(C(C)(C)C)cc1,87%
11,Cc1ccc2cccc(NC(=O)c3ccc(OC(C)C)cc3)c2n1,95%
12,CCn1c(CN2CCOCC2)nc2cc(NC(=O)c3cc(OC)c(OC)c(OC)c3)ccc21,89%
13,CCN(CC)S(=O)(=O)c1nnc(NC(=O)c2ccc(C)cc2)s1,63%
14,COc1ccc(N2CCN(C(=O)Nc3ccccc3Cl)CC2)cc1,167%
15,Cc1nn(CCCC(=O)NCc2ccc(F)cc2)c(=O)c2c1sc1ccccc12,85%
16,COc1ccccc1CNc1nc(-c2ccco2)nn1S(C)(=O)=O,70%
17,CCCCCOc1ccc(Cn2c(=O)oc3ccc(C)cc32)cc1OC,4% (active)
18,Cc1cc(Nc2cccc(C(F)(F)F)c2)nc2ccc(NC(=O)c3cccc(Cl)c3)cc12,92%
19,Cc1cccc(OCC(=O)Nc2nnc(S(=O)(=O)N3CCCCCC3)s2)c1,48% (active)
20,O=C(/C=C/c1cn(CC(O)CN2CCCCCC2)c2ccccc12)c1ccc(Br)cc1 (centres undefined),-3% (active)
21,Cc1cc(Nc2cccc(Cl)c2)nc2ccc(NC(=O)Cc3cccc(C(F)(F)F)c3)cc12,64%
22,O=C(CN1CCCN(Cc2ccccc2Cl)S1(=O)=O)Nc1ccc2c(c1)OCCO2,67%
23,COc1ccc(-c2nc(CSCC(=O)N3CCN(c4ccc(OC)cc4)CC3)c(C)o2)cc1,77%
24,COc1ccc2c(c1)c1c(c(=O)n(CCc3ccccc3)c(=O)n1Cc1cccc(F)c1)n2C,67%
25,O=C(Nc1ccc2oc(-c3ccc4ccccc4c3)nc2c1)c1cccc(Cl)c1Cl,63%

row,SMILES,survival
1,Cc1nc2nc(SCC(=O)Nc3ccccc3Cl)nn2c(C)c1Cc1ccccc1,20% (active)
2,Cc1nn(C)c2c1c(C(F)(F)F)cc(=O)n2CC(=O)NCc1ccccc1Cl,80%
3,COc1cc(OC)c(NC(=O)C(NS(=O)(=O)c2cccc3nsnc23)c2ccccc2)cc1Cl (centres undefined),60%
4,COc1ccc(-c2cc3c(=O)n(CC(=O)Nc4cc(C)ccc4C)ccn3n2)cc1,88%
5,O=C(c1cccc(F)c1)N1CCN(C(=O)c2cccc3ccccc23)CC1,92%
6,N#Cc1ccccc1NC(=O)C(=O)NCC(c1ccc2c(c1)OCO2)N1CCOCC1 (centres undefined),71%
7,CCNc1nc2ccccc2s1,72%
8,COC(=O)c1ccccc1NC(=O)c1cc(CN2CCCC2)on1,75%
9,Cc1nnc(NCc2ccccc2)c2c1nnn2Cc1ccccc1Cl,92%
10,COc1ccc(OCCCCn2c(-c3ccc(Cl)cc3)nc3ccccc3c2=O)cc1,34% (active)
11,CSc1ccc(C2c3[nH]c4ccccc4c3CCN2C(=O)CCC2CCCC2)cc1 (centres undefined),74%
12,COc1ccc(NC(=O)CSc2n[nH]c(-c3ccccc3)n2)cc1Cl,88%
13,COc1ccc(CNC(=O)CN(C)S(=O)(=O)c2ccc3[nH]c4c(c3c2)CCCC4)cc1,70%
14,Cc1cc(Nc2ccc(F)cc2)n2c(nc3ccccc32)c1C#N,89%
15,Cc1nc2ccn(Cc3ccco3)c(=O)c2cc1C(=O)NCc1ccc(Cl)cc1,47% (active)
16,CC(C)(C)c1ccc(C(=O)Nc2cc(-c3nc4ccccc4o3)ccc2Cl)cc1,13% (active)
17,O=C1CSC(c2ccccc2)N1Nc1nc(N2CCOCC2)nc(N2CCOCC2)n1 (centres undefined),101%
18,CCOC(=O)c1c(C)[nH]c(C)c1S(=O)(=O)N(C)CC(=O)Nc1cc(Cl)ccc1C,94%
19,COC(=O)c1c(NC(=O)COc2ccc(Cl)cc2C)sc2c1CCCCC2,68%
20,Cc1cccc(-c2nnn3c2nc(NCc2ccccc2)c2ccccc23)c1,97%
21,CCN(CC)c1ccc(/C=C2/SC(=O)NC2=O)cc1,34% (active)
22,Cc1ccc(CC(=O)NCc2nc(-c3ccccc3)no2)cc1,77%
23,CC(C)CN(c1ccccc1)S(=O)(=O)c1nnc(NC(=O)c2ccco2)s1,31% (active)
24,Cc1ccc(C(C)C)c(OCC(=O)N2CCC(c3nc4ccccc4o3)CC2)c1,80%
